From PubChem BioAssay (NCATS)

Assay: High-throughput drug toxicity screening in the BPDCN cell line Cal-1 (AID 1224825)
Settings: Cal-1 BPDCN cell viability, qHTS; at 45.8 µM (top of the series) unless noted
Text: Blastic plasmacytoid dendritic cell neoplasm (BPDCN) is a rare, aggressive and largely incurable hematologic malignancy originating from plasmacytoid dendritic cells (pDCs). Although an initial response to chemotherapy is common, BPDCN prognosis is extremely poor and most patients relapse with drug-resistant disease leading to a median overall survival of ~1 year after diagnosis. To explore novel potential therapeutic strategies in BPDCN, we performed a high-throughput drug toxicity screening in BPDCN cell liens, using of a library of 1,912 small molecules, enriched for compounds that are either approved or in early stages of development for cancer therapy.
A total of 500 exponentially growing Cal-1 cells were seeded per well in 5 uL of media (RPMI + Glutamine, without phenol red plus10% FBS and 1X Pen/Strep) into 1536-well solid white high base tissue culture treated Greiner One Bio Plates (789173-F), using a multidrop combi dispenser and a small sterile cassette. Compounds and controls totaling 23nL per well (negative control DMSO and positive control 9.2 uM Bortezomib-final) were immediately added to the plates using a 1536 head pin tool from Kalypsys. The plates were then covered with stainless steel gasket lids from Kalypsys and incubated for 48 hours at 37C under 95% relative humidity with 5% CO2. After 48 hours, the plates were removed and allowed to reach room temperature before 3 uL of Cell Titer Glo reagent (Promega) were added using an Aurora Flying Reagent Dispenser Bioraptor. The plates were then spun at 1000 rpms to remove bubbles and incubated for 15 minutes at room temperature before reading on a ViewLux using a luminescent filter with a 10 second exposure. The relative luciferase units were used to calculated percent activity using DMSO as 100% and Bortezomib as 0%.
`CC[C@H]1OC(=O)[C@H](C)[C@@H](O[C@H]2C[C@@](C)(OC)[C@@H](O)[C@H](C)O2)[C@H](C)[C@@H](O[C@@H]2O[C@H](C)C[C@H](N(C)C)[C@H]2O)[C@](C)(O)C[C@H](C)C(=NOCOCCOC)[C@H](C)[C@@H](O)[C@]1(C)O` showed a viability (% of control) of 113%.
For `CN1CCC[C@H]1CCO[C@](C)(c1ccccc1)c1ccc(Cl)cc1`, the viability (% of control) was 50.8%.
Compound `O=C(Nc1cccc2c(=O)cc(-c3nn[nH]n3)oc12)c1ccc(OCCCCc2ccccc2)cc1` has a viability (% of control) of 26.2%.
For `O=C(c1ccc(C=Cc2n[nH]c3ccccc23)cc1)N1CCNCC1`, the viability (% of control) was 18%.
In the case of `CN(C)N=Nc1nc[nH]c1C(N)=O`, the viability (% of control) is reported as 121%.
Compound `O=C(Nc1cccc(Cl)c1)Nc1ncc(CCNc2ncnc3ccsc23)s1` has a viability (% of control) of 20.2%.
Work on `Nc1ccc(-c2ccc3ncc4ccc(=O)n(-c5cccc(C(F)(F)F)c5)c4c3c2)cn1` yielded a viability (% of control) of 3.86%.
Work on `CCNC(=O)c1noc(-c2cc(C(C)C)c(O)cc2O)c1-c1ccc(CN2CCOCC2)cc1` yielded a viability (% of control) of 7.68%.
For `CN[C@@H]1[C@@H](O)[C@@H](O[C@@H]2[C@@H](O)[C@H](O[C@H]3O[C@H](CN)[C@@H](O)[C@H](O)[C@@H]3O)[C@@H](N)C[C@@H]2NC(=O)[C@@H](O)CN)OC[C@]1(C)O`, the viability (% of control) was 100%.
With `CCC[C@H](Nc1nc(-c2ccc(NC(=O)NCC)c(OC)c2)ncc1C)c1cccnc1` the viability (% of control) was 4.63%.
Compound `COC(=O)[C@H](c1ccccc1Cl)N1CCc2sccc2C1` has a viability (% of control) of 91.3%.
In the case of `CN1CC(=O)N2C(Cc3c([nH]c4ccccc34)[C@H]2c2ccc3c(c2)OCO3)C1=O` (stereo not given in full), the viability (% of control) is reported as 85.7%.
In the case of `COc1cc(CNC(=O)CCCCC=CC(C)C)ccc1O`, the viability (% of control) is reported as 27.5%.
`CN1CCC(COc2cnc(-c3cccc(Cn4nc(-c5cccc(C#N)c5)ccc4=O)c3)nc2)CC1` gave a viability (% of control) of 5.37%.
For `O=C(C=Cc1ccc(O)cc1)c1ccc(O)cc1O`, the viability (% of control) was 4.05%.
Compound `CC(C)(F)C[C@H](N[C@@H](c1ccc(-c2ccc(S(C)(=O)=O)cc2)cc1)C(F)(F)F)C(=O)NC1(C#N)CC1` has a viability (% of control) of 99.1%.
`C[C@@H]1[C@H](O)[C@@H](C)C=CC=CC=CC=CC=CC=CC=C[C@H](O[C@@H]2O[C@H](C)[C@H](O)[C@H](N)[C@@H]2O)C[C@@H]2O[C@](O)(C[C@@H](O)C[C@@H](O)[C@H](O)CC[C@@H](O)C[C@@H](O)CC(=O)O[C@H]1C)C[C@H](O)[C@@H]2C(=O)O` showed a viability (% of control) of 4.45%.
`CCCCC(F)(F)[C@@]1(O)CC[C@H]2[C@H](CC(=O)[C@@H]2CCCCCCC(=O)O)O1` gave a viability (% of control) of 106%.
In the case of `COc1cc(F)c(C(C)C)cc1-c1ccc(C(F)(F)F)cc1CN1C(=O)O[C@H](c2cc(C(F)(F)F)cc(C(F)(F)F)c2)[C@@H]1C`, the viability (% of control) is reported as 33.1%.
`O=C(Nc1ccc(OC(F)(F)F)cc1)c1sccc1NCc1ccnc2ccccc12` gave a viability (% of control) of 11.5%.
Compound `CN1CC(=O)NC1=NC(=O)Nc1cccc(Cl)c1` has a viability (% of control) of 31.9%.
In the case of `O=c1[nH]c(=O)n([C@H]2C[C@@H](O)[C@@H](CO)O2)cc1C(F)(F)F`, the viability (% of control) is reported as 13.9%.
Work on `Cc1ccccc1C(=O)c1ccc(Nc2ccc(Br)cc2N)cc1Cl` yielded a viability (% of control) of 79.6%.
`COc1ccc(-c2cc(=O)c3c(O)cc(O[C@@H]4O[C@H](CO[C@@H]5O[C@@H](C)[C@H](O)[C@@H](O)[C@@H]5O)[C@@H](O)[C@H](O)[C@@H]4O)cc3o2)cc1O` gave a viability (% of control) of 111%.
`OC[C@H]1O[C@@H](Oc2ccc(O)cc2)[C@H](O)[C@@H](O)[C@H]1O` showed a viability (% of control) of 83.5%.
`c1cc(OCCN2CCCCC2)cc(-c2n[nH]c3ccc(-c4ncn[nH]4)cc23)c1` showed a viability (% of control) of 20.5%.
`CC(=O)Nc1cccc(-n2c(=O)n(C3CC3)c(=O)c3c(Nc4ccc(I)cc4F)n(C)c(=O)c(C)c32)c1` showed a viability (% of control) of 7.97%.
For `C[C@@H]1CCO[C@H]2Cn3cc(C(=O)NCc4ccc(F)cc4F)c(=O)c(O)c3C(=O)N12`, the viability (% of control) was 12.5%.
`Nc1ncnc2c1c(-c1cccc(OCc3ccccc3)c1)cn2C1CC(CN2CCC2)C1` (stereo not given) gave a viability (% of control) of 44.4%.
For `CC(C)C[C@@H](C(=O)N[C@H](C(=O)OC1CCCC1)c1ccccc1)[C@H](O)C(=O)NO`, the viability (% of control) was 8.67%.
Compound `CCn1c(-c2nonc2N)nc2cncc(CNC3CCNCC3)c21` has a viability (% of control) of 56.5%.
`CC1=C(C(=O)Nc2cc3cn[nH]c3cc2F)C(c2ccc(C(F)(F)F)cc2)CC(=O)N1` (stereo not given) showed a viability (% of control) of 58%.
Work on `Cc1nc2c([nH]1)CCN(C(=O)c1ccc(NC(=O)c3ccccc3-c3ccccc3)cc1)c1ccccc1-2` yielded a viability (% of control) of 55.1%.
For `N#Cc1ccc(Oc2ccc3c(c2)COB3O)cc1`, the viability (% of control) was 98.9%.
`CCc1cc(-c2n[nH]c(C)c2-c2ccc3c(c2)OCCO3)c(O)cc1O` showed a viability (% of control) of 9.12%.
Compound `CCCCc1ccc(NS(=O)(=O)c2ccc(C)c(C(=O)N3CCN(c4cccc(C)c4C)CC3)c2)cc1` has a viability (% of control) of 99.3%.
`COc1c(C)c2c(c(O)c1CC=C(C)CCC(=O)O)C(=O)OC2` gave a viability (% of control) of 16.3%.
For `COc1c(C)cnc(Cn2cnc3c(Cl)nc(N)nc32)c1C`, the viability (% of control) was 18.7%.
With `Cc1cc(NC(=O)Nc2ccc(N(C)C)cc2)c2cc(F)cc(F)c2n1` the viability (% of control) was 112%.
In the case of `CCNC(=O)Nc1ccc(Oc2ncnc(N)c2C=NOC)cc1Cl`, the viability (% of control) is reported as 17%.
